Measured values published in PubChem BioAssay (Tox21).
Where “and” joins values, the source holds several entries; their conditions need not be identical. Equal entries are not always repeated. Records with an inconclusive call do not appear. Entries that show only a call come without a potency. Calls of active or inactive are those of the source. Unless noted, calls follow the shape of the dose curve; as a rule, active = well fitted curve in the direction sought with a large enough effect in the repeat runs; inconclusive = weak or mixed curves; inactive = no such curve, though single readings can be large; an effect the other way counts as inactive or inconclusive.

Assays:
[1] = qHTS assay for small molecule agonists of the p53 signaling pathway (AID 651631; calls by dose curve; also: nearly all actives have a fitted effect of over 15% in size)
Procedure, shortened: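 Readout was fluorescence from the LiveBLAzer FRET substrate, applied for 2 h at room temperature after 16 h compound exposure at 37 °C. Cells were the p53RE-bla HCT-116 line, with beta-lactamase driven by p53 response elements.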

[2] = qHTS assay for small molecules that induce genotoxicity in human embryonic kidney cells expressing luciferase-tagged ATAD5 (AID 651632); also: nearly all actives have a fitted effect of over 15% in size; also: potency is read from the fitted curve at half-maximal effect
Procedure, shortened: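 Cells were seeded at 2,000 per well, dosed with compound, and incubated 16 hr at 37C in 5% CO2. Luciferase activity was then quantified after a 30 min room-temperature incubation with Amplite.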

[3] = qHTS assay for small molecules that induce genotoxicity in human embryonic kidney cells expressing luciferase-tagged ATAD5 - cell viability (AID 651634; calls by dose curve; also: nearly all actives have a fitted effect of over 25% in size)
Procedure, shortened: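 Cells (HEK293T, luciferase-tagged ATAD5) are seeded at 2,000 per well, dosed with compound or DMSO vehicle, and incubated 15.5 hr at 37C and 5% CO2. CellTiter-Fluor is added for 30 min before fluorescence is measured.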

[4] = qHTS assay for small molecule disruptors of the mitochondrial membrane potential - cell viability (AID 720634; calls by dose curve;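 also: human HepG2 liver cancer cells; series mostly up to about 83 µM; nearly all actives have a fitted effect of over 20% in size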)
Procedure, shortened: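 Cytotoxicity was measured by ATP quantitation in HepG2 wells that had first been treated with compound for 1 hr and stained with m-MPI dye; CellTiter-Glo incubation was 30 min at room temperature.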

[5] = qHTS assay to test for compound auto fluorescence at 590 nm (red) in HepG2 cells (AID 720674)
Procedure, shortened: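 Compound auto-fluorescence is scored relative to Rose Bengal sodium, measured at 540/590 nm in live HepG2 cultures after 1 hr compound contact (37 C, 5% CO2).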

[6] = qHTS assay to test for compound auto fluorescence at 535 nm (green) in HepG2 cells (AID 720675)
[7] = qHTS assay to test for compound auto fluorescence at 460 nm (blue) in HEK293 cells (AID 720678)
Procedure, shortened: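 Measured: blue fluorescence (Ex 405/Em 460 nm) of compound-treated HEK293 cells, incubated overnight at 37C with 5% CO2 and scaled to triamterene equivalents.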

[8] = qHTS assay to test for compound auto fluorescence at 590 nm (red) in HEK293 cells (AID 720679)
Procedure, shortened: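 Using HEK293 cells at 2,000 per well, the screen added 23 nL of each compound after cell attachment and incubated overnight (37C, 5% CO2). The plate reader then captured red-label fluorescence, Ex/Em 540/590nm.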

[9] = qHTS assay to test for compound auto fluorescence at 535 nm (green) in HEK293 cells (AID 720680)
[10] = qHTS assay to test for compound auto fluorescence at 460 nm (blue) in HEK293 cell free culture (AID 720681)
Procedure, shortened: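 Test compounds were pinned into cell-free culture medium (DMEM with 10% FBS) and fluorescence was read directly at Ex/Em 405/460 nm. Signals were expressed as fluorescence equivalents of triamterene, with DMSO vehicle as control.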

[11] = qHTS assay to test for compound auto fluorescence at 535 nm (green) in HEK293 cell free culture (AID 720682)
Procedure, shortened: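 Compounds were pin-transferred into cell-free DMEM with 10% FBS, and green fluorescence was read at excitation 485 nm and emission 535 nm. Intensities were expressed as fluorescein-equivalent values.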

[12] = qHTS assay to test for compound auto fluorescence at 590 nm (red) in HEK293 cell free culture (AID 720683)
Procedure, shortened: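 Tox21 10K library compounds were pinned into cell-free DMEM with 10% FBS and fluorescence was read at excitation 540 nm. Activity is expressed as Rose Bengal sodium equivalency.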

[13] = qHTS assay to test for compound auto fluorescence at 590 nm (red) in HepG2 cell free culture (AID 720684)
Procedure, shortened: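 Readout: intrinsic compound fluorescence at 590 nm emission after 540 nm excitation, scaled to Rose Bengal sodium. Matrix was cell-free MEM with 10% FBS; DMSO vehicle wells served as control.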

[14] = qHTS assay to test for compound auto fluorescence at 535 nm (green) in HepG2 cell free culture (AID 720686)
[15] = qHTS assay to test for compound auto fluorescence at 460 nm (blue) in HepG2 cells (AID 720687)
Procedure, shortened: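 Cells (2,000/well in MEM with 10% FBS) attached overnight at 37 C, then were exposed to compound or DMSO for 1 hr at 37 C, 5% CO2. Fluorescence read at Ex/Em 405/460 nm, expressed as triamterene-equivalent signal.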

[16] = qHTS assay for small molecule agonists of the p53 signaling pathway - cell viability (AID 651633; calls by dose curve; also: series mostly up to about 83 µM; nearly all actives have a fitted effect of over 30% in size)
Procedure, shortened: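 p53RE-bla cells, seeded at 4,000 per well and rested 5 h at 37 C/5% CO2, received compounds in DMSO for 16 h at 37 C. CellTiter-Glo was then added, and luminescence was read after 30 min at room temperature to gauge cytotoxicity.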

[17] = qHTS assay for small molecule disruptors of the mitochondrial membrane potential (AID 720635); also: potency is read from the fitted curve at half-maximal effect
Procedure, shortened: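 HepG2 cells (2,000/well) attached overnight at 37C, then took compound for 1 hr at 37C, 5% CO2. Mito-MPS dye was added for 30 min; fluorescence was read at 490/535 nm (monomers) and 540/590 nm (aggregates).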

[18] = qHTS assay to test for compound auto fluorescence at 460 nm (blue) in HepG2 cell free culture (AID 720685)
Procedure, shortened: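 Cell-free plates of MEM plus 10% FBS received 23 nL compound or DMSO vehicle; blue-channel (405/460 nm) intensity scored against triamterene as reference fluorophore.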

[19] = target: Glucocorticoid receptor (Homo sapiens) (UniProt P04150); test: qHTS assay to identify small molecule agonists of the glucocorticoid receptor (GR) signaling pathway (AID 720691; active = well fitted activation curve with a large enough effect in the signal ratio in the repeat runs, not every such curve was filed as active; the % refers to the signal ratio; also: potency is read from the fitted curve at half-maximal effect)
Procedure, shortened: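 Steps: seed GR-bla HeLa cells, incubate 4 h at 37 C/5% CO2; pin-transfer DMSO-dissolved compounds; incubate 18 h at 37 C; add LiveBLAzer B/G FRET substrate; after 2 h at room temperature, measure fluorescence.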

[20] = target: Glucocorticoid receptor (Homo sapiens) (UniProt P04150); test: qHTS assay to identify small molecule antagonists of the glucocorticoid receptor (GR) signaling pathway (AID 720692; active = well fitted inhibition curve with a large enough effect in the signal ratio in the repeat runs, not every such curve was filed as active; the % refers to the signal ratio; also: potency is read from the fitted curve at half-maximal effect)
Procedure, shortened: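 Antagonism was scored as loss of dexamethasone-driven (5 nM final) reporter signal in HeLa cells bearing a glucocorticoid response element–beta-lactamase construct, after 18 h compound exposure at 37 C and 2 h FRET substrate loading.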

Chain of Glucocorticoid receptor (Homo sapiens) (P04150 whole entry, looked up): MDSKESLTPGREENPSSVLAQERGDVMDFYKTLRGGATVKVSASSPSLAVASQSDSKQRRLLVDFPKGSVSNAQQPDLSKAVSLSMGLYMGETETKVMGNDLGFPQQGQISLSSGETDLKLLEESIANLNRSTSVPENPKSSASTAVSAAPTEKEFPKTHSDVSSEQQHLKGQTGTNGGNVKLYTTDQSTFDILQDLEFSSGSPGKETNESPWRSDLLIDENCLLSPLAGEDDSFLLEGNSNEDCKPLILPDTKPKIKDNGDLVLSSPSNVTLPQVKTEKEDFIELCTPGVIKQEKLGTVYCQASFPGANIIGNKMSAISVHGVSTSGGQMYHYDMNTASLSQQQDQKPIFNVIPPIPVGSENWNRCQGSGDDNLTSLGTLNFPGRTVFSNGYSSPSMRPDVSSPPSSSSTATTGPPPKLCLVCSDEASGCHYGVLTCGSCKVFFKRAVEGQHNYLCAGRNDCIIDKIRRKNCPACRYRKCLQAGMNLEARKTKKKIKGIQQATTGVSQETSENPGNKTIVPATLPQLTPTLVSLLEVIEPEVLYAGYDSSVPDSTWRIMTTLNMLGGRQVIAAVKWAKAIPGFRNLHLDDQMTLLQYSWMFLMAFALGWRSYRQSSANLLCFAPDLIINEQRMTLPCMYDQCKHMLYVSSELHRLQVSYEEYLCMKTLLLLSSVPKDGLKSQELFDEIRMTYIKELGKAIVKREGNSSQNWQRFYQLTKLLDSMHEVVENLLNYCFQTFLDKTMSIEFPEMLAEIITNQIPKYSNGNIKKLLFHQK

Structure (SMILES) | outcome [1] | Potency [2] | Potency [3] | Potency [4] | outcome [5] | outcome [6] | outcome [7] | outcome [8] | outcome [9] | outcome [10] | outcome [11] | outcome [12] | outcome [13] | outcome [14] | outcome [15] | outcome [16] | Potency [17] | outcome [18] | Potency [19] | Potency [20]
COc1c(N2C[C@@H]3CCCN[C@@H]3C2)c(F)cc2c(=O)c(C(=O)O)cn(C3CC3)c12 | inactive | inactive | inactive | inactive | inactive | inactive | inactive | inactive | inactive | inactive | inactive | inactive | inactive | inactive | inactive |  |  |  |  | 
CC(C)(O)C(=O)c1ccccc1 |  | inactive | inactive | inactive | inactive | inactive | inactive | inactive | inactive | inactive | inactive | inactive | inactive | inactive | inactive | inactive | inactive | inactive | inactive | inactive
FC1(F)C(F)(F)C(F)(F)C2(F)C(F)(F)C(F)(F)C(F)(F)C(F)(F)C2(F)C1(F)F (stereo not drawn) |  | inactive | inactive | inactive | inactive | inactive | inactive | inactive | inactive | inactive |  | inactive | inactive | inactive | inactive | inactive | inactive | inactive | inactive | 
N[C@@H](C(=O)N[C@@H]1C(=O)N2C(C(=O)O)=C(Cl)CS[C@H]12)c1ccccc1 | inactive | inactive | inactive | inactive | inactive | inactive | inactive | inactive | inactive |  | inactive | inactive | inactive | inactive | inactive |  |  | inactive | inactive | 
COc1cc(C(=O)N2CCCCCCC2)cc(OC)c1OC | inactive | inactive | inactive | inactive | inactive | inactive | inactive | inactive | inactive | inactive | inactive | inactive | inactive | inactive | inactive |  |  |  |  | 
COC(C)(C)CCCC(C)CC=O (stereo not drawn) | inactive | inactive | inactive | inactive | inactive | inactive | inactive | inactive | inactive | inactive | inactive | inactive |  | inactive | inactive |  |  | inactive | inactive | inactive
N=C(N)c1ccccc1 | inactive | inactive | inactive | inactive | inactive | inactive | inactive | inactive | inactive | inactive | inactive | inactive | inactive | inactive |  |  |  | inactive |  | 
CCCC(=O)O[C@]1(C(=O)CO)CC[C@H]2[C@@H]3CCC4=CC(=O)CC[C@]4(C)[C@H]3[C@@H](O)C[C@@]21C |  |  | inactive | inactive | inactive | inactive | inactive | inactive | inactive | inactive |  | inactive | inactive | inactive | inactive |  |  | inactive | 0.213 µM (active) | 
CC(C)(C)c1ccc(O)c(O)c1 |  |  | inactive | inactive | inactive | inactive | inactive | inactive | inactive |  | inactive | inactive | inactive | inactive | inactive | inactive | 15.9 µM (active) and 13.7 µM (active) | inactive | inactive | 50.9 µM (active)
O=Cc1cccc([N+](=O)[O-])c1 |  | inactive | inactive | inactive | inactive | inactive | inactive | inactive | inactive |  | inactive | inactive | inactive | inactive | inactive | inactive |  | inactive | inactive | inactive
C[C@H](NC(CCc1ccccc1)C(=O)O)C(=O)N1CCC[C@H]1C(=O)O (stereo partly drawn) |  | inactive | inactive | inactive | inactive | inactive | inactive | inactive | inactive | inactive | inactive | inactive | inactive | inactive | inactive |  | inactive | inactive | inactive | inactive
CN1C(=O)N(C)C(O)C1O (stereo not drawn) |  | inactive | inactive | inactive | inactive | inactive | inactive | inactive | inactive | inactive | inactive | inactive | inactive | inactive | inactive | inactive |  | inactive |  | inactive
CC(C)OC(=O)c1ccccc1 |  | inactive | inactive | inactive | inactive | inactive | inactive | inactive | inactive |  | inactive | inactive | inactive | inactive | inactive |  |  | inactive |  | inactive
CCOC(=O)CC(C)=O |  |  | inactive | inactive | inactive | inactive | inactive | inactive | inactive | inactive | inactive | inactive | inactive | inactive | inactive |  |  | inactive |  | 
OC1CCCCC1c1ccccc1 (stereo not drawn) |  | inactive | inactive | inactive | inactive | inactive | inactive | inactive | inactive |  |  | inactive |  | inactive | inactive | inactive |  | inactive | inactive | inactive
NC(CSCC(=O)O)C(=O)O (stereo not drawn) |  | inactive | inactive | inactive | inactive | inactive | inactive | inactive | inactive | inactive | inactive | inactive |  | inactive | inactive |  |  | inactive |  | 
O=c1cc(-c2ccccc2)oc2ccccc12 |  | 17.2 µM (active) and 19.3 µM (active) | inactive |  | inactive | inactive | inactive | inactive | inactive | inactive | inactive | inactive |  | inactive | inactive |  | 48.6 µM (active) and 15.4 µM (active) |  |  | 27.5 µM (active) and 14.3 µM (active)
CCCCNC(=O)NCCCC |  | inactive | inactive | inactive | inactive | inactive | inactive | inactive | inactive | inactive | inactive | inactive | inactive | inactive | inactive | inactive |  | inactive | inactive | inactive
CC(C)(C)c1nnc(NS(=O)(=O)c2ccccc2)s1 |  | inactive | inactive | inactive | inactive | inactive | inactive | inactive | inactive | inactive | inactive | inactive | inactive | inactive | inactive | inactive |  |  |  | inactive
CCO/C([O-])=N/c1c[n+](N2CCOCC2)no1 |  | inactive | inactive | inactive | inactive | inactive | inactive | inactive | inactive | inactive | inactive | inactive | inactive | inactive | inactive | inactive |  |  | inactive | inactive
COC(=O)CCSCCC(=O)OC |  | inactive | inactive | inactive | inactive | inactive | inactive | inactive | inactive | inactive | inactive | inactive | inactive | inactive | inactive |  | inactive | inactive |  | 
Cc1nc2c([nH]1)c(=O)n(C)c(=O)n2Cc1ccco1 |  | inactive | inactive | inactive | inactive | inactive | inactive | inactive | inactive | inactive | inactive | inactive |  | inactive | inactive |  | inactive | inactive | inactive | 
CO/N=C(/C(=O)N[C@@H]1C(=O)N2C(C(=O)OCOC(=O)C(C)(C)C)=C(C)CS[C@H]12)c1csc(N)n1 |  | inactive | inactive | inactive | inactive | inactive | inactive | inactive | inactive | inactive | inactive | inactive | inactive | inactive | inactive | inactive |  | inactive |  | 
